Results taken from PubChem BioAssay AID1063 (University of Pittsburgh Molecular Library Screening Center, 2008).
Among all 200,000 compounds or so, about 18,000 (9%) were called active. The entries come from a sample that favours actives as a whole. Unmarked numbers belong to inactive results. Cut-off read from the data, not from the text of the source: active = inhibition above about 50%; inactive = the rest.

experiment: Leishmania major promastigote growth inhibition, primary screen (AID 1063); conditions: Leishmania major promastigotes, resazurin fluorescence viability; at 10 µM; hits give high values;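 note: promastigotes grown with compound for 44 hours at 28 °C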

SMILES	inhibition
Cc1noc(C)c1CCC(=O)O	-0.11%
c1ccc(C2c3[nH]c4ccccc4c3CCN2Cc2cccn2-c2cccnc2)nc1 (stereo not drawn)	0.1%
CC(NC(=O)C(=O)N/N=C/c1ccc(Cl)cc1)c1ccccc1 (stereo not drawn)	5.89%
CSc1nc2nc(-c3cccc(C(F)(F)F)c3)ccn2n1	-7.55%
CCOC(=O)C/C(C)=N\Nc1ccc([N+](=O)[O-])cc1[N+](=O)[O-]	2.68%
O=c1[nH]n(-c2ccc([N+](=O)[O-])cc2)c(=O)c2ccccc12	-3.65%
Cc1nc2nc(CSc3nc4ccccc4s3)cc(=O)n2[nH]1	1.29%
CC(C)CCC(C)NC(=O)c1ccc2nccnc2c1 (stereo not drawn)	11.2%
CCOC(=O)C1(Cc2cccc(OC)c2)CCN(C(C)CC(C)(C)O)CC1 (stereo not drawn)	-1.48%
O=c1cnnc(Nc2ccccc2)[nH]1	-6.97%
O=C(COC(=O)c1ccccc1C(=O)N1CCN(c2ccccc2)CC1)NCc1ccccc1	-2.49%
Cc1cccc(CCNS(=O)(=O)c2ccc(S(=O)(=O)NC3CCCC3)cc2)c1	68.6% (active)
COc1ccc(N2CCN(C(=S)Nc3ccc(S(N)(=O)=O)cc3)CC2)cc1	-7.62%
CC(C)c1cc(NCc2ccccn2)n2c(nc3ccccc32)c1C#N	8.36%
O=C(O)CSc1nccc2ccccc12	-6.68%
Cn1cnc([N+](=O)[O-])c1Sc1ccccc1	51.5% (active)
CN(C)/C=C/C(=O)c1cnc2sccn2c1=O	-6.23%
Cc1cnc(C(=O)OCC(=O)N2CCc3ccccc32)cn1	5.21%
O=c1c2ccccc2c(-c2ccccc2)nn1-c1ccccn1	-0.99%
COc1ccc(N(Cc2cc3cc(OC)ccc3[nH]c2=O)S(C)(=O)=O)cc1	2.96%
O=C1COc2ccc(C(=O)COC(=O)C3CC(O)CN3S(=O)(=O)c3ccc(Cl)cc3)cc2N1 (stereo not drawn)	-7.23%
Cc1cc(-c2n[nH]c(=S)n2/N=C/C(Br)=C/c2ccccc2)n[nH]1	88.5% (active)
O=C(N/N=C/c1ccc([N+](=O)[O-])o1)c1cccc(S(=O)(=O)N2CCOCC2)c1	99.2% (active)
COc1ccc(N2C(=O)/C(=C\c3ccco3)N=C2SCC(N)=O)cc1Cl	51.5% (active)

SMILES	inhibition
COC(=O)CC1=NN(c2ccccc2)C(=O)C1	-3.08%
CCOc1ccccc1C1CC(c2ccccc2)Nc2nc(N)nn21 (stereo not drawn)	-1.13%
CN(c1ccccc1)S(=O)(=O)c1ccc(Cl)c(C(=O)OCC(=O)N2CCOCC2)c1	1.28%
COC(=O)C(C)N=Cc1ccccc1 (stereo not drawn)	-2.89%
CCOC(=O)C1C(c2ccc(Cl)cc2)NC(=S)NC1(O)C(F)(F)F (stereo not drawn)	-2.87%
CN(C(=O)COc1ncnc2c1cnn2-c1ccccc1)C1CCCCC1	0.81%
CCOCCCNS(=O)(=O)Cc1ccccc1	-9.59%
Cc1cc([N+](=O)[O-])nn1Cc1ccc(F)cc1	10.1%
COc1cc(C)c(S(=O)(=O)N2CCOCC2)c(C)c1C	-1.23%
N#C/C(=C/c1cccc([N+](=O)[O-])c1)c1nnc2n1CCCCC2	81.3% (active)
CCn1cc(CNC(=O)c2cc([N+](=O)[O-])c(C)c([N+](=O)[O-])c2)cn1	18.8%
CC(=O)N/N=C(\C)c1ccc(Br)cc1Br	-4.52%
Cc1c(NC(=O)C(C)OC(=O)c2cc3c4ccccc4n(C)c3s2)c(=O)n(-c2ccccc2)n1C (stereo not drawn)	88.6% (active)
Cc1ccc(/C=C(\C#N)C(=O)Nc2cccc3ncccc23)o1	55.2% (active)
CC1CCC(C(C)C)C(=O)/C1=C\c1ccc(NC(=O)CCC(=O)O)cc1 (stereo not drawn)	4.09%
CCOC(=O)C1CCN(C(=O)C2(NC(=O)Nc3cccc(F)c3)CCCCC2)CC1	-15.2%
Cc1cccc2cc(CN(C(=O)c3cccs3)c3ccccc3)c(=O)[nH]c12	-3.04%
Cc1ccc(Cc2nc(-c3cccc(C)c3)no2)cc1	-3.66%
O=C(Nn1cnc2ccccc2c1=O)c1ccc([N+](=O)[O-])cc1Cl	-9.04%
COc1ccc(/C=C2\SC(=S)N(CC(=O)NNC(=O)c3ccncc3)C2=O)cc1	-5.15%
COC(=O)Cc1csc(/N=C/c2c(O)n(-c3cccc(C(F)(F)F)c3)c(=O)c3ccccc23)n1	-6.16%
Cc1nc2ccccc2c2oc(C(=O)NCC3CCCO3)cc12 (stereo not drawn)	11.4%
Cn1c(=O)c2c(nc(SCC(=O)Nc3ccccc3N3CCCCC3)n2C)n(C)c1=O	31%
O=[N+]([O-])c1ccccc1N/N=C1\CCc2ccccc21	-1.95%
